According to PubChem BioAssay AID1779 (Sanford-Burnham Center for Chemical Genomics, 2009):
Among all 290,000 compounds or so, about 160 (0.055%) were called active. Rule as the data show it: active = inhibition above about 50%; inactive = the rest. The full list was thinned out, with actives kept by preference.

target: Tyrosine-protein phosphatase non-receptor type 22 (Homo sapiens) (UniProt Q9Y2R2); assay: inhibitors of LYP phosphatase, biochemical, fluorescence intensity, uHTS (AID 1779); conditions: recombinant LYP phosphatase, at 11.5 µM, stronger effect = higher value;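 also: plate controls were vehicle with enzyme for no effect and no enzyme for full effect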
Sequence (Q9Y2R2 whole entry, looked up): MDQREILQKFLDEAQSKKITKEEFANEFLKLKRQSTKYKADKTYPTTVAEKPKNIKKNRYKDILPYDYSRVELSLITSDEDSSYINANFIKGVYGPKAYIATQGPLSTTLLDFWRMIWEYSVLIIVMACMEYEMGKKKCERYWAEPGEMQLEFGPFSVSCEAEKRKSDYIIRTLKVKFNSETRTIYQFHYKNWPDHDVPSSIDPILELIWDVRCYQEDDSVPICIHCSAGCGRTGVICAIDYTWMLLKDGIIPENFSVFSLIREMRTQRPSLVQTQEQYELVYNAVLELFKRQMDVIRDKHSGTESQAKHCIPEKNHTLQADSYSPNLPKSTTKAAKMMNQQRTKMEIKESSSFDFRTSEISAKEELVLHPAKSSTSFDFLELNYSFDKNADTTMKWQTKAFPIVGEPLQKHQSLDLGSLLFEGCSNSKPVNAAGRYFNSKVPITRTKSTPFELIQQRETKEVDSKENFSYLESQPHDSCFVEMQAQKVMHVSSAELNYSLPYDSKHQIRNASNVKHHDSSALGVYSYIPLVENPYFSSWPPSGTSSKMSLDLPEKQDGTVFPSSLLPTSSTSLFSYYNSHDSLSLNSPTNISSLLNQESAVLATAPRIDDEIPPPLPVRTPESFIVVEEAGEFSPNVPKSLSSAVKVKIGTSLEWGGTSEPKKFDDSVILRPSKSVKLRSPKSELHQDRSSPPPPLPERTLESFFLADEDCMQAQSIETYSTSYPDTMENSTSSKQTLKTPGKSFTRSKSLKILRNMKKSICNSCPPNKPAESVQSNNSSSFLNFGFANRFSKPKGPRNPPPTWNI

inhibition, inactive:
COc1cccc(C(=O)Nc2cccc(-c3ccc4nncn4n3)c2)c1OC -0.4%
NN1C(=O)/C(=C2/Sc3ccccc3N2CCCS(=O)(=O)O)SC1=S -6.6%
COc1cc(/C=N\NC(=O)c2ccc(-c3ccccc3)cc2)ccc1OCC(N)=O 3.2%
Cc1c(C(=O)O)sc2nc(/C=C/c3cccc(F)c3)[nH]c(=O)c12 -4.3%
COc1ccccc1CC(=O)Nc1ccc(S(=O)(=O)N2CCN(C)CC2)cc1 -10.4%
O=C(Cc1ccc(Cl)cc1Cl)NC1CCCCCC1 -4.7%
Cc1nnc(C)n1/N=C/c1ccccc1 -11%
CCC(=O)NC(=S)Nc1ccc(NC(=O)COc2ccccc2)cc1 -2.2%
CN1CCN(S(=O)(=O)c2ccc3ccccc3c2)CC1 -4.3%
Cc1occc1C(=O)NNS(=O)(=O)c1ccc([N+](=O)[O-])cc1 -10.5%
COc1ccccc1N1CCN(C(=O)C2CCN(C(=O)c3cccc(Cl)c3)CC2)CC1 -6.5%
Cn1cc(Cl)c(C(=O)Nc2cnn(Cc3ccc(F)cc3)c2)n1 -1.2%
COc1ccc(COc2ccc(S(=O)(=O)N3CCCC3)cc2C(N)=O)cc1F -6%
COc1ccc(-c2sc3ccccc3c2C#CC2(O)CCCCC2)cc1 -5%
CCOc1ccccc1/C=N/OCC(=O)NCc1ccc(F)cc1 -5.5%
Cc1cccc(NC(=O)CN2C(=O)/C(=C3\SC(=S)N(CC4CCCO4)C3=O)c3ccccc32)c1 (configuration not stated) -7.3%
COc1ccc(-c2nc(SC)n(C(=O)c3ccco3)n2)cc1 -4.5%
Cc1ccccc1NC(=S)NC(NC(=O)c1ccccc1C)C(Cl)(Cl)Cl (configuration not stated) -5.7%
Cc1ccccc1NS(=O)(=O)c1cc(S(C)(=O)=O)ccc1Cl -0.4%
O=C(NC(=S)Nc1ccc(CN2CCOCC2)cc1)c1ccc(-c2ccc(Br)cc2)o1 -14.4%
COc1cccc(OC)c1C(=O)Nc1cccc(-c2ccc3nncn3n2)c1 -6.9%

inhibition, active:
O=C(NCc1ccccc1)c1cncc(Br)c1 67.8%
Nc1ccc2nc3c(=O)[nH]c(=S)[nH]c3nc2c1 58.3%
O=C(NCc1ccco1)c1ccc2ccccc2n1 56.3%
CCCCOc1ccc(CN2CCCCC2)cc1 67.8%
CCC1CCCCN1CCCNC(=O)c1ccc(CS(=O)(=O)Cc2ccccc2F)o1 (configuration not stated) 56.2%
CCOc1ccccc1NC(=O)CSc1nnc(Cc2cccn2C)n1-c1ccc(F)cc1 64.9%
